Screens deposited in PubChem BioAssay by several laboratories.
Rows were chosen to be rich in hits. Some 2% of all compounds tested hit in one or more screens of this group.
CHT inh: inhibitors of human choline transporter CHT. Q9GZV3. CHT-expressing cells, membrane potential dye, choline response; stronger effect = lower value. B-score at 10 µM. 310,000 compounds, 0.86% hits. AID 488975;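 active = B-score over 3 SD under the library average, and starting fluorescence ratio not unusually high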;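 also: choline stimulus applied at its EC90 after an EC20 pre-addition; B-score computed on integrated fluorescence ratio after choline addition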
PGE2 EP2 inh: blocks the human prostaglandin E2 receptor EP2; AID 1422; inhibition, % at 25 µM; 260,000 compounds, 0.52% hits; C6 glioma cells expressing human EP2, cAMP TR-FRET; cells stimulated with saturating PGE2;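 active = percent inhibition above 40 after rounding to a whole number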;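 also: rat C6 glioma host cells with rolipram phosphodiesterase inhibitor present; the protocol text gives 20 µM as final concentration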
Target sequence (P43116 whole entry, looked up): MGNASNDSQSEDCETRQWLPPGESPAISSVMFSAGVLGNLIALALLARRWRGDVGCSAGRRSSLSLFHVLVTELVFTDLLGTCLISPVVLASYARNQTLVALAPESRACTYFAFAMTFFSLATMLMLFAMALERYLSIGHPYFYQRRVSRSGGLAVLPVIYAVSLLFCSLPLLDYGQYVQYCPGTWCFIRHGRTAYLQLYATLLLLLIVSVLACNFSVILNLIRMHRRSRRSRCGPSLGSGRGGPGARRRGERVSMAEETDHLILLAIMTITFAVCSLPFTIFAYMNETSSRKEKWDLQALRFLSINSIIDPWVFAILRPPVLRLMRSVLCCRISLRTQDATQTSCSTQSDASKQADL
EP2 modulator: modulates human prostaglandin E2 receptor EP2 signaling. P43116. EP2-expressing cells, cAMP HTRF FRET, PGE2 co-stimulation. induction, % at 25 µM. 260,000 compounds, 0.83% hits. AID 940;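 active = compounds whose cAMP rise, as percent of the full-agonist control response, exceeds 60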;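 also: rat C6 glioma line stably carrying human EP2 under a CMV promoter; the protocol text gives 20 µM as final concentration; 100% = response of wells given 1 µM PGE2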
CHT PAM: allosterically activates the human high affinity choline transporter. 310,000 compounds, 0.49% hits. Q9GZV3. B-score at 10 µM. CHT-expressing cells, membrane potential dye, choline EC20; stronger effect = higher value; LV-AA mutant CHT in HEK293 cells;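 active = initial fluorescence not abnormally high and integrated response B-score, plate-corrected, over 3 SD above library mean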
CHT block conf: confirmation of human choline transporter CHT inhibitors; shares compounds with CHT inh; 2,400 compounds, 70% hits; CHT activity remaining % of control (stronger effect = lower value), % at 10 µM; CHT-expressing cells, choline membrane potential dye; LV-to-AA substituted CHT, HEK293 cells;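 active = choline transporter activity left, mean of duplicates at 10 µM, below buffer-only control mean minus 3 SD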;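 also: depolarization triggered by choline at its EC90 following an EC20 pre-addition; 0% = hemicholinium-3 full block and 100% = buffer-only control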
HEK293 CHT ctr: activity in parental HEK293 cells lacking CHT; shares compounds with CHT inh; membrane potential dye, choline response; active = decrease or increase beyond buffer ±3SD; membrane potential ratio readout (active if shifted either direction beyond buffer ±3SD; no single direction) at 10 µM; 2,400 compounds, 4% hits;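 also: parental cells lack the transporter so any hit is non-specific; ratio is peak minus trough fluorescence over baseline after EC90 choline challenge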
* marks the source's active call; other numbers are inactive results; i = inactive; x = no result given.

SMILES | CHT inh | PGE2 EP2 inh | EP2 modulator | CHT PAM | CHT block conf | HEK293 CHT ctr
O=C(O)c1ccc(N2C(=O)CSC2=S)cc1 | -6.36* | x | x | i | 68.6%* | i
COc1ccc(N(CC(=O)NC2CCCC2)C(=O)Cn2nnc(-c3ccc(C)cc3)n2)cc1 | i | 6.9 | 7.7 | i | x | x
COc1ccc(C2(O)CCN(C(=O)NC3CCCCC3)CC2)cc1 | -7.82* | 3.0 | 6.0 | i | 35.7%* | i
CCOC(=O)c1c(/N=C/c2cc([N+](=O)[O-])ccc2O)sc(C)c1C | -5* | 4.8 | -9.4 | i | i | i
COC(=O)CSc1nnc(-c2cccs2)n1CCc1ccccc1 | x | 13.8 | 33.7 | x | x | x
Cc1cc(C)c2c(NCc3cn(C)nc3C)n[nH]c2n1 | x | 5.4 | -26.8 | x | x | x
CC(C)C(=O)Nc1cccc(NC(=O)c2ccc(Cl)cc2Cl)c1 | -9.43* | -2.8 | -33.8 | i | 42.9%* | i
CCCOc1ccc(Br)cc1CSC(=N)N | -6.07* | 7.8 | 10.2 | i | 33.0%* | i
CCCCN(CCCC)CCNC(=O)c1cn(CC)c2ccc(S(=O)(=O)N(C)C3CCCCC3)cc2c1=O | -7.07* | x | x | i | 19.7%* | i
CCc1cc(C(=O)c2ccc(Br)cc2)c(N)s1 | x | 7.2 | 59.1 | x | x | x
CCOc1ccccc1NC(=O)CSc1nnc(-c2ccco2)n1C | x | 8.7 | -34.1 | x | x | x
C=CCS(=O)C[C@H](N)C(=O)O (stereo partly specified) | x | 12.3 | 7.0 | x | x | x
CCN1CCCC1CNC(=O)Cn1nc(C)n2c(cc3occc32)c1=O (stereo unspecified) | x | 6.2 | 0.7 | x | x | x
Cc1ccccc1C(=O)NNC(=S)NC(=O)COc1ccccc1 | -7.99* | 13.9 | -43.5 | i | 33.3%* | i
C/C(=N\NC1=NCCN1)c1ccc(Cl)cc1 | -6.67* | 1.1 | -12.7 | i | 52.5%* | i
CS(=O)(=O)C1=NN2C(=N)/C(=C\c3ccc(OC(=O)c4ccco4)cc3)C(=O)N=C2S1 | -6.85* | x | x | i | 60.0%* | i
CCOc1ccc(C2C3=C(CC(C)(C)CC3=O)NC3=C2C(=O)CC(C)(C)C3)cc1C(=O)O | x | 11.6 | -4.5 | x | x | x
Cc1ccc(S(=O)(=O)NC(Cc2c[nH]c3ccccc23)C(=O)O)cc1C (stereo unspecified) | x | 9.1 | 15.1 | x | x | x
Cc1nn(CC(=O)NC(C)CCc2ccco2)c(=O)c2cc3ccsc3n12 (stereo unspecified) | x | 6.5 | -15.0 | x | x | x
COc1ccc(-c2csc(Cc3nnc4n3CCCCC4)n2)cc1 | -5.01* | 11.6 | -3.5 | i | 41.9%* | i
O=C(CC1CCCCC1)c1c(O)c2ccccc2oc1=O | -7.37* | -0.2 | 14.2 | i | 44.5%* | 4.57*
CCCn1c(=O)c2c(nc3n2CCCN3CCc2ccc(OC)c(OC)c2)n(C)c1=O | -5.17* | x | x | i | 69.9%* | i
CN(Cc1ccccc1)c1nc(N)nc(Cl)c1C=O | -5.52* | 9.9 | -14.0 | i | 33.5%* | i
Cc1ccc(Cl)c2c1=NC(=O)C=2c1[nH]c(=S)[nH]c1O | -5.78* | 6.9 | -39.0 | i | i | i
CN(C)CCCN(Cc1cc2cc3c(cc2[nH]c1=O)OCCO3)C(=O)Nc1ccccc1 | x | 6.1 | -34.9 | x | x | x
SMILES | CHT inh | PGE2 EP2 inh | EP2 modulator | CHT PAM | CHT block conf | HEK293 CHT ctr
O=C(NNC(=S)Nc1ccc(Br)cc1)c1ccccc1Br | -5.65* | x | x | i | 57.8%* | i
COc1cccc(CNS(=O)(=O)c2ccc(S(=O)(=O)N3CCC(C)CC3)cc2)c1 | x | 25.5 | -14.7 | x | x | x
C=CCN(c1ccc(C(=O)N2CCCCC2)cc1)S(C)(=O)=O | x | 11.5 | -27.2 | x | x | x
CCC(=NC(C)c1ccccc1)c1c(O)n(C)c(=O)n(C)c1=O (stereo unspecified) | -7.55* | 8.2 | -4.5 | i | 51.2%* | i
c1ccc2c(c1)CCN(C1=Nc3cccc4cccc1c34)C2 | x | 9.0 | -68.3 | x | x | x
CN1CCC(N(C)C(=S)NCCc2ccccc2)CC1 | -7.33* | 4.5 | -37.5 | i | i | i
